Compounds with a hit are over-represented: about 2.9% of the library has one in this group of screens.
DRD3 agonist: D3 dopamine receptor (human) agonism; P35462; D3R DiscoveRx beta-arrestin cells, luminescence, 90 min; max activation, %; hit rate 0.58% among 410,000; AID 652048; in the data active = max activation above about 30%; note: 0% is about no effect
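Agonist-mode cell screen: cells plated at 1500/well and incubated overnight at 37 °C, then exposed to library compounds for 90 min at 37 °C. Detection reagent was added for 30–60 min at room temperature, and luminescence was read.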
TRPML1 ag: activates the human TRPML1 channel; TRPML1-expressing cells, Ca2+ dye fluorescence, FDSS; activation, % (test concentration not listed); hit rate 0.12% among 410,000; AID 624414; Q9GZU1; in the data active = activation above about 50%; inconclusive = mostly about 30% to 49%; note: 0% is about no effect
Target sequence (Q9GZU1 whole entry, looked up): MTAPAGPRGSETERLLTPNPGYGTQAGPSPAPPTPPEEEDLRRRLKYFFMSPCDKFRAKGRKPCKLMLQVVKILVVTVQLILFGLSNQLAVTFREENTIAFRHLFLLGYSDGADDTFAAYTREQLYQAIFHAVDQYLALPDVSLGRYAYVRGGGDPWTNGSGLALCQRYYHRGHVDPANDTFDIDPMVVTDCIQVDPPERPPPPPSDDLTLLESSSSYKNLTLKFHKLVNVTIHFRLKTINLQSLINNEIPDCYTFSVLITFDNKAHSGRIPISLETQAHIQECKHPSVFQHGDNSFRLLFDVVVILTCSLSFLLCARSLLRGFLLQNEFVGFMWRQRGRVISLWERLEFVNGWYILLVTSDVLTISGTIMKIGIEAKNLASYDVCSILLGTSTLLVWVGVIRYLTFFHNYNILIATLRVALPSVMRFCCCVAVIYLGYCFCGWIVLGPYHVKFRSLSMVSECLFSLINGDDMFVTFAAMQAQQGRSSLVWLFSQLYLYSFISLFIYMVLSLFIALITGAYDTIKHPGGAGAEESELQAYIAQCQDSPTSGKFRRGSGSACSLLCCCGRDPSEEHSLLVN
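In this qHTS format, compounds were pin-transferred onto Ca8-dye-loaded TRPML1-DL cells induced with Tet overnight, and intracellular Ca2+ fluorescence was recorded kinetically for 110 s after a 10 s baseline. A subsequent 4uM final 54-4 (EC80) addition followed by a second 110 s read served as the antagonist phase.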
TRPML1 inh: inhibitors of human TRPML1 channel; Q9GZU1; TRPML1-inducible cells, Ca2+ dye fluorescence, FDSS; stronger effect = lower value; inhibition of EC80 agonist-evoked calcium signal; activity change, negative = inhibition, % (concentration not given with the values); hit rate 0.02% among 390,000; AID 624415; in the data active = activity change below about -50%; inconclusive = between about -30% and that limit;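 note: stimulus is agonist 54-4 at its EC80 concentration; % is set by controls: 0 for no effect and ±100 for the full control effect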
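Calcium fluorescence in TRPML1-DL cells induced overnight with Tet: a 110 s read after compound pin addition, then a 110 s antagonist read after challenge with 54-4 at 4 uM final (EC80).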
D3 antag: antagonists of human D3 dopamine receptor; P35462; D3R cells, DiscoveRx beta-arrestin luminescence, antagonist mode; stronger effect = lower value; max response, negative = inhibition, %; hit rate 2.5% among 360,000; AID 652054; in the data active = max response below about -50%; inconclusive = no clear call, values can overlap the other calls; note: % is set by controls: 0 for no effect and ±100 for the full control effect
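Cells expressing the human receptor were seeded at 1500 cells/well, incubated overnight at 37 degrees C in 5% CO2, then exposed to library compounds with dopamine controls for 90 minutes at 37 degrees C before luminescent detection.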
* hit, by the source's call; ? = inconclusive; . = not tested or not shown.

SMILES	DRD3 agonist	TRPML1 ag	TRPML1 inh	D3 antag
CC(c1nc2ccccc2o1)N1C(=O)c2ccccc2C1=O (configuration not stated)	12	0	-1	-53*
O=C(NCCc1ccccc1)C1COc2ccccc2O1 (configuration not stated)	-6	4	43	-3
CC(C)(C)c1cnnn1-c1ccc(/C=N/Nc2ccc([N+](=O)[O-])cc2)cc1	-16	2	59	-57*
Cc1cn([C@H](C(=O)NCCCCCCCCCCC(=O)N2CCNCC2)[C@@H](C)O)nn1	-17	1	32	-64*
CCCCNCCOc1ccccc1-c1ccccc1	-25	-1	-8	-99*
O=C(NCc1ccccc1)c1ccc(C(=O)NCc2ccccc2)cc1	6	0	-22	46
Cc1ccc(S(=O)(=O)NCCC(=O)N2CCN(C/C=C/c3ccccc3)CC2)cc1	0	0	3	20
COc1ccc(C(=O)/C=C/c2ccc(O)cc2)c(O)c1CC=C(C)C	13	1	22	-67*
O=c1oc2cc(O)c(Cl)cc2c2ccccc12	-2	4	5	-12
c1ccc(-c2nc(N3CCOCC3)c3ccccc3n2)nc1	7	0	4	-6
CCOC(=O)Cc1nnc(NC(=O)CSc2ccc(Cl)cc2)s1	-1	0	4	-53*
CCOc1ccc(NC(=O)CSc2nnc3c(n2)[nH]c2ccc(S(=O)(=O)N(C)C)cc23)cc1	.	0	.	.
CC(O)CNCCOc1ccccc1-c1ccccc1 (configuration not stated)	-37	0	8	-80*
O=C1c2ccccc2C(=O)N1CC1c2ccccc2CCN1S(=O)(=O)c1cnc[nH]1 (configuration not stated)	0	1	6	0
Cc1nc(SCCCSc2n[nH]c(C)n2)n[nH]1	-9	0	-15	-69*
COc1cc(/C=N/NC(=O)c2cccc(NC(=O)c3ccccc3C)c2)ccc1O	3	1	-10	26
Cc1cccc(-c2nc(S(=O)(=O)c3ccc(F)cc3)c(NCCCN3CCOCC3)o2)c1	-12	0	67	-73*
C1=CN2CC=Cc3cc(/C=C/c4ccnc5ccccc45)cc(c32)C1	.	14	.	.
CCC(C)(C)C1CCC(=NNC(=S)Nc2ccccc2)CC1 (configuration not stated)	-13	0	14	?
O=C1c2ccccc2C(=O)N1CCCCSc1nc2ccccc2o1	1	0	-8	3
O=C(NCCN1CCC(Cc2ccccc2)CC1)C1CCCN(S(=O)(=O)c2cnc[nH]2)C1 (configuration not stated)	-15	0	9	-77*
COc1ccc(-c2nc3n(n2)C(c2ccncc2)C(C(N)=O)=C(C)N3)cc1 (configuration not stated)	-3	1	1	-59*
COc1cc2cc(CCCOC(=O)c3cc(OC)c(OC)c(OC)c3)oc(=O)c2cc1OC	55*	0	19	16
Cc1cc(F)ccc1-c1cc(C(=O)NCc2cccs2)[nH]n1	-22	-1	.	-77*
Cc1ccc(C(=O)c2cc(O)c(O)c([N+](=O)[O-])c2)cc1	1	.	.	.
SMILES	DRD3 agonist	TRPML1 ag	TRPML1 inh	D3 antag
COc1cccc(CN2C(=O)c3ccccc3Sc3ccc(C(=O)NCCc4ccc(Cl)cc4)cc32)c1	-3	1	-8	.
O=C1C(Cl)=C(Nc2ccccc2)C(=O)c2ccccc21	-49	-1	-5	-74*
COc1ccccc1CNC(=O)c1cc2c(=O)n(Cc3cccs3)ccc2nc1C	5	3	-22	.
CC(Sc1ccc2c(c1)OCCO2)C(=O)Nc1ncc(Cl)cc1Cl (configuration not stated)	-4	-1	3	-8
CCN(CC)S(=O)(=O)c1cc([N+](=O)[O-])ccc1NNC(=O)Nc1ccccc1OC	-5	2	4	-86*
COc1cccc2c(SCC(=O)N/N=C/c3ccc(O)c(O)c3)cc(C)nc12	31*	0	-12	5
COc1ccc(-n2c(/C=C/c3ccccc3F)nc3cc(OC)c(OC)cc3c2=O)cc1Cl	-16	0	22	.
COc1cc(C(=O)/C=C/c2cccnc2)c([N+](=O)[O-])cc1OC	0	0	-6	-73*

Bioassay records as filed in PubChem BioAssay.
